Source: PubChem BioAssay AID720728 (Molecular Libraries Program, Specialized Chemistry Center, …, 2013)
The source made the active and inactive calls. No rule for the calls is given here.

Assay: mitochondrial permeability transition pore blockers, isolated mitochondria – biochemical, dry powder samples, uHTS hits, dose response (AID 720728)
Settings: calcium retention capacity

Q: Which CRC/CRC0 ratio at 50 uM (fold over control, higher = inhibition) does the source give for CCN(CC)CCCN=Cc1c(O)n(Cc2ccccc2)c(=O)c2ccccc12 here?
A: The CRC/CRC0 ratio at 50 uM (fold over control, higher = inhibition) was 1.3 fold (active).

Q: Which CRC/CRC0 ratio at 50 uM (fold over control, higher = inhibition) does the source give for Cc1cc(C)c2nc(N(CCCN(C)C)C(=O)C3=COCCO3)sc2c1 here?
A: Its CRC/CRC0 ratio at 50 uM (fold over control, higher = inhibition) is 1.4 fold (active).

Q: With CN(C)CCCN1c2ccccc2Sc2ccc(Cl)cc21 as the compound, how does the CRC/CRC0 ratio at 50 uM (fold over control, higher = inhibition) read?
A: The CRC/CRC0 ratio at 50 uM (fold over control, higher = inhibition) was 1.97 fold (active).

Q: For Cc1ccc2nc(N(CCCN(C)C)C(=O)CCc3ccccc3)sc2c1, which CRC/CRC0 ratio at 50 uM (fold over control, higher = inhibition) is on record?
A: Its CRC/CRC0 ratio at 50 uM (fold over control, higher = inhibition) is 1.61 fold (active).

Q: For CC(C)(C)c1ccccc1OCCCCCNCCO, which CRC/CRC0 ratio at 50 uM (fold over control, higher = inhibition) is on record?
A: The CRC/CRC0 ratio at 50 uM (fold over control, higher = inhibition) was 1.82 fold (active).

Q: For COc1ccc(C)c2sc(N(CCCN(C)C)C(=O)CS(=O)(=O)c3ccc(F)cc3)nc12, which CRC/CRC0 ratio at 50 uM (fold over control, higher = inhibition) is on record?
A: The CRC/CRC0 ratio at 50 uM (fold over control, higher = inhibition) was 1.4 fold (active).

Q: For N=c1sccn1CC(=O)Nc1cccc(Oc2ccccc2)c1, which CRC/CRC0 ratio at 50 uM (fold over control, higher = inhibition) is on record?
A: Its CRC/CRC0 ratio at 50 uM (fold over control, higher = inhibition) is 1.91 fold (active).

Q: Which CRC/CRC0 ratio at 50 uM (fold over control, higher = inhibition) does the source give for COc1ccc(Cl)cc1C(=O)Nc1ccc(CN2CCCCC2)cc1 here?
A: The CRC/CRC0 ratio at 50 uM (fold over control, higher = inhibition) was 2.57 fold (active).

Q: With C=CCNCCOc1ccc(C(C)(C)c2ccccc2)cc1 as the compound, how does the CRC/CRC0 ratio at 50 uM (fold over control, higher = inhibition) read?
A: Its CRC/CRC0 ratio at 50 uM (fold over control, higher = inhibition) is 1.95 fold (active).

Q: For COc1cc(NC(=O)c2cc(-c3cccc(O)c3)on2)cc(OC)c1OC, which CRC/CRC0 ratio at 50 uM (fold over control, higher = inhibition) is on record?
A: Its CRC/CRC0 ratio at 50 uM (fold over control, higher = inhibition) is 1.93 fold (active).

Q: With Cc1ccc2nc(N(CCN(C)C)C(=O)/C=C/c3cccs3)sc2c1 as the compound, how does the CRC/CRC0 ratio at 50 uM (fold over control, higher = inhibition) read?
A: The CRC/CRC0 ratio at 50 uM (fold over control, higher = inhibition) was 1.28 fold (active).

Q: With COc1cc(CNCCO)cc(Cl)c1OCc1ccccc1Cl as the compound, how does the CRC/CRC0 ratio at 50 uM (fold over control, higher = inhibition) read?
A: The CRC/CRC0 ratio at 50 uM (fold over control, higher = inhibition) was 1.81 fold (active).

Q: With CCN(CC)c1ccc(NC(=O)c2cc(Cl)ccc2OC)cc1 as the compound, how does the CRC/CRC0 ratio at 50 uM (fold over control, higher = inhibition) read?
A: The CRC/CRC0 ratio at 50 uM (fold over control, higher = inhibition) was 0.622 fold (active).

Q: For CN1CCC[C@@H]1CCO[C@](C)(c1ccccc1)c1ccc(Cl)cc1, which CRC/CRC0 ratio at 50 uM (fold over control, higher = inhibition) is on record?
A: Its CRC/CRC0 ratio at 50 uM (fold over control, higher = inhibition) is 1.81 fold (active).

Q: For C=CCNCCOCCOc1ccc(Cl)cc1C(C)(C)C, which CRC/CRC0 ratio at 50 uM (fold over control, higher = inhibition) is on record?
A: Its CRC/CRC0 ratio at 50 uM (fold over control, higher = inhibition) is 1.81 fold (active).

Q: With Cc1cc(C)c2nc(N(CCCN(C)C)C(=O)c3ccc(S(=O)(=O)N4CCCCCC4)cc3)sc2c1 as the compound, how does the CRC/CRC0 ratio at 50 uM (fold over control, higher = inhibition) read?
A: Its CRC/CRC0 ratio at 50 uM (fold over control, higher = inhibition) is 1.57 fold (active).

Q: Which CRC/CRC0 ratio at 50 uM (fold over control, higher = inhibition) does the source give for COC(=O)c1c(NC(=O)C2CCCCC2)sc2c1CC(C)(C)NC2(C)C here?
A: The CRC/CRC0 ratio at 50 uM (fold over control, higher = inhibition) was 2.05 fold (active).

Q: For CNCCCC12CCC(c3ccccc31)c1ccccc12, which CRC/CRC0 ratio at 50 uM (fold over control, higher = inhibition) is on record?
A: Its CRC/CRC0 ratio at 50 uM (fold over control, higher = inhibition) is 1.82 fold (active).

Q: Which CRC/CRC0 ratio at 50 uM (fold over control, higher = inhibition) does the source give for O=C(CC1NCCc2ccccc21)Nc1ccc(Cl)cc1 (stereo unspecified) here?
A: The CRC/CRC0 ratio at 50 uM (fold over control, higher = inhibition) was 1.65 fold (active).

Q: For COCCCNCCCOc1ccc(Cl)cc1C(C)(C)C, which CRC/CRC0 ratio at 50 uM (fold over control, higher = inhibition) is on record?
A: Its CRC/CRC0 ratio at 50 uM (fold over control, higher = inhibition) is 2.13 fold (active).

Q: For C=CCNCCCOc1ccc(C)cc1Br, which CRC/CRC0 ratio at 50 uM (fold over control, higher = inhibition) is on record?
A: Its CRC/CRC0 ratio at 50 uM (fold over control, higher = inhibition) is 1.53 fold (active).

Q: With N#Cc1c(NCCN)nc(-c2ccco2)c2c1CCCC2 as the compound, how does the CRC/CRC0 ratio at 50 uM (fold over control, higher = inhibition) read?
A: Its CRC/CRC0 ratio at 50 uM (fold over control, higher = inhibition) is 1.81 fold (active).

Q: Which CRC/CRC0 ratio at 50 uM (fold over control, higher = inhibition) does the source give for CCOC(=O)N1CCN(S(=O)(=O)c2ccc(C(=O)N(CCCN(C)C)c3nc4c(C)c(C)ccc4s3)cc2)CC1 here?
A: Its CRC/CRC0 ratio at 50 uM (fold over control, higher = inhibition) is 1.51 fold (active).

Q: Which CRC/CRC0 ratio at 50 uM (fold over control, higher = inhibition) does the source give for CNCCC=C1c2ccccc2CCc2ccccc21 here?
A: Its CRC/CRC0 ratio at 50 uM (fold over control, higher = inhibition) is 1.66 fold (active).

Q: For CC1CCCN(CCC(=O)c2ccc(Br)cc2)C1 (stereo unspecified), which CRC/CRC0 ratio at 50 uM (fold over control, higher = inhibition) is on record?
A: Its CRC/CRC0 ratio at 50 uM (fold over control, higher = inhibition) is 2.73 fold (active).

Q: Which CRC/CRC0 ratio at 50 uM (fold over control, higher = inhibition) does the source give for COc1ccc(-n2cc(CNC3CCN(C)CC3)c(-c3cccc(F)c3)n2)cc1 here?
A: The CRC/CRC0 ratio at 50 uM (fold over control, higher = inhibition) was 1.5 fold (active).
